Vif inh: HIV Vif inhibition; HEK293T cells, Vif self-association by quenched fluorescence, imaging, 24 h; inhibition, % at 7.49 µM; hit rate 0.35% among 340,000; AID 602346; in the data active means inhibition above about 50%, passing the limit was not always enough
FGF22 binding: binders of recombinant human FGF22 by thermal shift | AID 651658 | Q9HCT0 | activity (Tm shift, normalised), % at 9.99 µM | hit rate 1.5% among 340,000 | SYPRO orange fluorescence; percent of sucrose octasulfate shift, DMSO zero;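 active means mean Tm shift, scaled 0 neutral to 100 positive control, at about 1.3% or above, every replicate too, limit read from the data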
Target sequence (Q9HCT0 whole entry, looked up): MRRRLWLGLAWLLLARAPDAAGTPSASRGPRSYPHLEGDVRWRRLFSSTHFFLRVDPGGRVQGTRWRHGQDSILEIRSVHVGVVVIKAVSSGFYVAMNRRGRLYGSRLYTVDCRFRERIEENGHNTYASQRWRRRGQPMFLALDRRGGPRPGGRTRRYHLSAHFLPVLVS
CFTR F508del cor: CFTR F508del correction in bronchial cells; CFBE cells, YFP halide quenching; stimulated with forskolin plus potentiator P3; % fluorescence drop versus neutral controls; activity (quench increase), % at 7.58 µM; hit rate 0.36% among 350,000; AID 720511;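 active means mean added fluorescence quench of at least 8% versus neutral control, with both replicates also reaching 8%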;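 further: cells transiently co-express mutant CFTR-F508del with the halide-sensitive YFP; corrector assay measuring rescue of mutant channel to the surface after 24 h compound exposure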
Large screens that a line does not name were inactive. A selection: hits, their analogues and other compounds. The true share with any hit is near 1.7%.

CN(C)S(=O)(=O)c1ccc(C(=O)NCC(=O)N/N=C/c2ccccc2)cc1	FGF22 binding 43.5
CCNC(=O)[C@@H]1[C@@H](CO)[C@@H]2Cn3c(ccc(-c4ccccc4)c3=O)[C@@H]2N1C(=O)Cc1cccnc1	none (no result: Vif inh)
COc1ccc(S(=O)(=O)Nc2ccc3c(c2)C(=O)N([C@H](C)CO)C[C@@H](C)[C@@H](CN(C)Cc2ccccc2)OCCCC[C@H](C)O3)cc1	none (no result: Vif inh)
COc1ccc(NC(=O)Nc2ccc3c(c2)C(=O)N([C@H](C)CO)C[C@@H](C)[C@@H](CN(C)Cc2ccc(Cl)c(Cl)c2)OCCCC[C@H](C)O3)cc1	none (no result: Vif inh)
C[C@H]1CN([C@@H](C)CO)C(=O)c2cc(NC(=O)CCC(F)(F)F)ccc2O[C@@H]1CN(C)CC1CCCCC1	none (no result: Vif inh)
Cc1cccc(N2CCN(Cc3cn(C)nc3-c3ccccc3F)CC2)n1	CFTR F508del cor 9.1
O=C(N/N=C/c1cccs1)c1cc(C2CC2)nc2ccccc12	CFTR F508del cor 12.3
Cc1ccc(-c2ccc3c(c2)O[C@@H](CN(C)Cc2ccccn2)[C@H](C)CN([C@@H](C)CO)S3(=O)=O)cc1	none (no result: Vif inh)
COc1ccc2c(C=O)cn(C)c2c1	FGF22 binding 43.0
CCCCOc1ncnc2c1[nH]c1ccccc12	Vif inh 88 (no result: FGF22 binding, CFTR F508del cor)
Cc1ncc(CO)c(/C=N/NC(=S)Nc2ccc(F)cc2)c1O	none (no result: FGF22 binding, CFTR F508del cor)
CCCNC(=O)N(C)C[C@@H]1Oc2ncc(-c3ccccc3F)cc2C(=O)N([C@@H](C)CO)C[C@@H]1C	none (no result: Vif inh, FGF22 binding)
Cc1cccc(OCC(=O)Nc2cccc(C(=O)NCC(C)C)c2)c1	none (no result: FGF22 binding, CFTR F508del cor)
C[C@@H]1CCCCO[C@H](CN(C)C(=O)Cc2ccccc2)[C@H](C)CN([C@@H](C)CO)C(=O)c2cc(NS(C)(=O)=O)ccc2O1	none (no result: Vif inh, FGF22 binding)
COc1ccc(OC)c(CNc2ccc3c(c2)CCC3)c1	none
C[C@@H]1CN([C@@H](C)CO)C(=O)c2cc(C3=CCCC3)cnc2O[C@@H]1CN(C)C(=O)C1CCC1	none (no result: Vif inh)
COc1ccccc1NC(=O)N[C@@H]1CC[C@@H](CCNC(=O)c2ccc3c(c2)OCO3)O[C@@H]1CO	none (no result: Vif inh)
C[C@@H]1CN([C@@H](C)CO)C(=O)c2cc(NC(=O)Nc3ccc(C(F)(F)F)cc3)ccc2O[C@@H]1CN(C)Cc1ccc2c(c1)OCO2	none (no result: Vif inh)
CCN(CC)S(=O)(=O)c1cccc(-c2nnc(SCC(=O)NC)n2N)c1	FGF22 binding 44
C[C@H]1CN([C@@H](C)CO)C(=O)c2cccc(NC(=O)c3ccc(-c4nccs4)cc3)c2O[C@@H]1CN(C)CC1CCCCC1	none (no result: Vif inh)
O=C(Nc1ccc(C(F)(F)F)cc1)c1csc(-c2ccncc2)n1	FGF22 binding 43
COc1ccc(-c2csc(Nc3ccc(C)cn3)n2)cc1	FGF22 binding 61
O=C(Cc1cccc2ccccc12)Nc1ccccc1	none
CC12C=CC3(O1)C(C(=O)N1CCCOC13)C2C(=O)O (stereo not drawn)	Vif inh inconclusive, FGF22 binding 43.3
COc1ccc(CN(C)C[C@@H]2OCCCC[C@@H](C)Oc3ccc(NC(=O)CCCN(C)C)cc3C(=O)N([C@@H](C)CO)C[C@@H]2C)cc1	none (no result: Vif inh)
CC=Cc1ccc2n(c1=O)C[C@@H]1[C@@H](CO)[C@H](C(=O)NCCC)[C@H]2N1C(=O)c1ccccc1F (mixture of isomers)	none (no result: Vif inh)
O=C(N/N=C/c1ccc2c(c1)OCO2)c1cc(-c2ccc(F)cc2)nc2ccccc12	none
CC(=O)Nc1ccc(/C=N/Nc2nc3ccccc3s2)cc1	none
CCCCNC(=O)C1(C)CCCCN1C(=O)c1csnn1 (stereo not drawn)	FGF22 binding 43.9
COc1ccc2c3c(n(C)c2c1)[C@H](CO)N(C(=O)C1CCOCC1)CC31CCN(C(=O)Nc2cccc(F)c2)CC1	none (no result: Vif inh)
COc1cccc(NC(=O)N2C[C@@H](O)COC[C@H]3O[C@H](CC(=O)NCCCN4CCOCC4)CC[C@@H]32)c1	none (no result: Vif inh)
CC(C)CNC(=O)C1(C)CCCCCN1C(=O)c1csnn1 (stereo not drawn)	none
COc1ccc(-c2ccc3c(c2)O[C@H](CN(C)Cc2ccccc2C(=O)O)[C@@H](C)CN([C@H](C)CO)S3(=O)=O)cc1	none (no result: Vif inh)
C[C@H]1CN([C@@H](C)CO)S(=O)(=O)c2ccc(-c3ccccc3)cc2O[C@@H]1CN(C)C(=O)Cc1ccccc1	none (no result: Vif inh, CFTR F508del cor)
CCOP(=O)(O)c1cccc(OCCOCCOc2cccc(P(=O)(O)OCC)c2)c1	FGF22 binding 43.7
CCCN(C)C[C@@H]1OCCCC[C@@H](C)Oc2ccc(NS(=O)(=O)c3ccccc3)cc2C(=O)N([C@@H](C)CO)C[C@@H]1C	none (no result: Vif inh)
O=C(N/N=C/c1c(O)ccc2ccccc12)Nc1ccccc1	none (no result: Vif inh)
CCCn1nnc2ccccc2c1=O	none (no result: FGF22 binding, CFTR F508del cor)
Cc1cc(C)c(C(=O)Nc2cccc(F)c2)c(Cl)n1	FGF22 binding 43
O=C(C[C@H]1CC[C@H]2[C@@H](COC[C@@H](O)CN2S(=O)(=O)c2cccc(Cl)c2)O1)Nc1ccc(-c2ccccc2)cc1	none (no result: Vif inh, FGF22 binding)
CCNC(=O)C[C@H]1CC[C@@H]2[C@H](COc3ccc(NC(=O)c4ccccc4)cc3C(=O)N2C)O1	none (no result: Vif inh)

Bioassay records: PubChem, Broad Institute
